# Measurements as given in paper PMC8384837, “Expanding the binding specificity for RNA recognition by a PUF domain”.
# Positions count from the first letter of the chain named.
# Columns and labels:
# Experiment in all cases: yeast three-hybrid, YBZ-1, SC-Leu-His + 0.5 mM 3-AT, 4 days
# Details in all cases: tags: N-Gal4 AD-HA kept; label: inside an RPR1-promoter hybrid RNA with tandem MS2 sites; ssRNA
# PUM1 PUF domain R4-VPS = PUM1 PUF domain R4-VPS (Homo sapiens, UniProt Q14671 828-1176, N971V;H972P;Q975S)
# In short: (§1)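 The interaction score is the log change in how often each variant appears, from input to selection. Frequencies came from PCR-amplified, Illumina-sequenced repeat regions of Pumilio-1 PUF domain libraries grown in strain YBZ-1 (LexA–MS2 coat fusion, HIS3 reporter) alongside matching RNA elements. Input plates were SC-Leu and selection plates were SC-Leu-His + 0.5 mM 3-AT, each for four days, and the log2 calculation used a pseudocount of 1 where a variant was absent.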
# PUM1 PUF domain R4-SNS = PUM1 PUF domain R4-SNS (Homo sapiens, UniProt Q14671 828-1176, N971S;H972N;Q975S)
# In short: as §1
# PUM1 PUF domain R4-VCA = PUM1 PUF domain R4-VCA (Homo sapiens, UniProt Q14671 828-1176, N971V;H972C;Q975A)
# In short: as §1
# PUM1 PUF domain R3-CRC = PUM1 PUF domain R3-CRC (Homo sapiens, UniProt Q14671 828-1176, Q939C)
# In short: as §1
# PUM1 PUF domain R5-NAR = PUM1 PUF domain R5-NAR (Homo sapiens, UniProt Q14671 828-1176, C1007N;R1008A;Q1011R)
# In short: as §1
# PUM1 PUF domain R5-KTC = PUM1 PUF domain R5-KTC (Homo sapiens, UniProt Q14671 828-1176, C1007K;R1008T;Q1011C)
# In short: as §1
# PUM1 PUF domain R8-NWR = PUM1 PUF domain R8-NWR (Homo sapiens, UniProt Q14671 828-1176, Y1123W;Q1126R)
# In short: as §1
# PUM1 PUF domain R6-VWS = molecular target: T1, PUM1 PUF domain R6-VWS (Homo sapiens, UniProt Q14671 828-1176, N1043V;Y1044W;Q1047S)
# T1 sequence: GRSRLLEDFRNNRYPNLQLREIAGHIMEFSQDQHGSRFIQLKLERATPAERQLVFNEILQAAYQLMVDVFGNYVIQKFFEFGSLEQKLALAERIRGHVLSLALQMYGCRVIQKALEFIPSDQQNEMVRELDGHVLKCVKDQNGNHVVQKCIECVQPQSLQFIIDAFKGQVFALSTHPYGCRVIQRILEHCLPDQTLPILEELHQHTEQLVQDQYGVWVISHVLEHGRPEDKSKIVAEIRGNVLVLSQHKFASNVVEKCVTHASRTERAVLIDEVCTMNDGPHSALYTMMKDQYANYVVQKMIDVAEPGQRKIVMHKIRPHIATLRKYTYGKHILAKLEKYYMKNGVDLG
# In short: as §1
# PUM1 PUF domain R5-KHI = PUM1 PUF domain R5-KHI (Homo sapiens, UniProt Q14671 828-1176, C1007K;R1008H;Q1011I)
# In short: as §1
# PUM1 PUF domain R6-LWK = molecular target: T2, PUM1 PUF domain R6-LWK (Homo sapiens, UniProt Q14671 828-1176, N1043L;Y1044W;Q1047K)
# T2 sequence: T1 sequence with V216L, S220K
# In short: as §1
sequence,measurement,setting,value
GGCUAGAACUAGUGGAUCCCCCGGCGCCCGGCGGCUCGAGCCCGGGUAAGUGUAUAUAGUCUGCAUGCCGCCGGGCGCCAUGCCUGCAGGUCGACUCUAGAAAACAUG,binding signal,PUM1 PUF domain R4-VPS,2.93 log2 enrichment (interaction score)
same,binding signal,PUM1 PUF domain R4-SNS,2.15 log2 enrichment (interaction score)
same,binding signal,PUM1 PUF domain R4-VCA,2.82 log2 enrichment (interaction score)
GGCUAGAACUAGUGGAUCCCCCGGCGCCCGGCGGCUCGAGCCCGGGUAAGUGUAAUUAGUCUGCAUGCCGCCGGGCGCCAUGCCUGCAGGUCGACUCUAGAAAACAUG,binding signal,PUM1 PUF domain R3-CRC,2.22 log2 enrichment (interaction score)
GGCUAGAACUAGUGGAUCCCCCGGCGCCCGGCGGCUCGAGCCCGGGUAAGUGUAAGUAGUCUGCAUGCCGCCGGGCGCCAUGCCUGCAGGUCGACUCUAGAAAACAUG,binding signal,PUM1 PUF domain R3-CRC,2.62 log2 enrichment (interaction score)
GGCUAGAACUAGUGGAUCCCCCGGCGCCCGGCGGCUCGAGCCCGGGUAAGUGUCAAUAGUCUGCAUGCCGCCGGGCGCCAUGCCUGCAGGUCGACUCUAGAAAACAUG,binding signal,PUM1 PUF domain R5-NAR,4.29 log2 enrichment (interaction score)
same,binding signal,PUM1 PUF domain R5-KTC,4.69 log2 enrichment (interaction score)
GGCUAGAACUAGUGGAUCCCCCGGCGCCCGGCGGCUCGAGCCCGGGUAAGCGUAAAUAGUCUGCAUGCCGCCGGGCGCCAUGCCUGCAGGUCGACUCUAGAAAACAUG,binding signal,PUM1 PUF domain R8-NWR,3.79 log2 enrichment (interaction score)
GGCUAGAACUAGUGGAUCCCCCGGCGCCCGGCGGCUCGAGCCCGGGUAAGUGAAAAUAGUCUGCAUGCCGCCGGGCGCCAUGCCUGCAGGUCGACUCUAGAAAACAUG,binding signal,PUM1 PUF domain R6-VWS,7.2 log2 enrichment (interaction score)
GGCUAGAACUAGUGGAUCCCCCGGCGCCCGGCGGCUCGAGCCCGGGUAAGUGUGAAUAGUCUGCAUGCCGCCGGGCGCCAUGCCUGCAGGUCGACUCUAGAAAACAUG,binding signal,PUM1 PUF domain R5-KHI,4.47 log2 enrichment (interaction score)
GGCUAGAACUAGUGGAUCCCCCGGCGCCCGGCGGCUCGAGCCCGGGUAAGUGUACAUAGUCUGCAUGCCGCCGGGCGCCAUGCCUGCAGGUCGACUCUAGAAAACAUG,binding signal,PUM1 PUF domain R4-VPS,2.28 log2 enrichment (interaction score)
same,binding signal,PUM1 PUF domain R4-SNS,0.99 log2 enrichment (interaction score)
GGCUAGAACUAGUGGAUCCCCCGGCGCCCGGCGGCUCGAGCCCGGGUAAGUGUAAAUAGUCUGCAUGCCGCCGGGCGCCAUGCCUGCAGGUCGACUCUAGAAAACAUG,binding signal,PUM1 PUF domain R3-CRC,2.51 log2 enrichment (interaction score)
same,binding signal,PUM1 PUF domain R4-VPS,1.66 log2 enrichment (interaction score)
same,binding signal,PUM1 PUF domain R8-NWR,2.23 log2 enrichment (interaction score)
same,binding signal,PUM1 PUF domain R6-LWK,5.88 log2 enrichment (interaction score)
same,binding signal,PUM1 PUF domain R6-VWS,2.66 log2 enrichment (interaction score)
same,binding signal,PUM1 PUF domain R4-SNS,2.68 log2 enrichment (interaction score)
